Test results taken from PubChem BioAssay AID1619 (SRMLSC, 2009).
About 830 (0.38%) of roughly 220,000 compounds were called active.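 Rule for the calls: active = compound inhibiting the enzyme by more than half at any dose during confirmatory dose-response retesting; inconclusive = strong single-dose inhibitors picked by rank but not retested; inactive = the rest.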 A selection follows. Potency and affinity values are given separately.

Molecular target: Leucine aminopeptidase (Plasmodium falciparum (isolate 3D7)) (UniProt Q8IL11)
Sequence (Q8IL11 whole entry, looked up): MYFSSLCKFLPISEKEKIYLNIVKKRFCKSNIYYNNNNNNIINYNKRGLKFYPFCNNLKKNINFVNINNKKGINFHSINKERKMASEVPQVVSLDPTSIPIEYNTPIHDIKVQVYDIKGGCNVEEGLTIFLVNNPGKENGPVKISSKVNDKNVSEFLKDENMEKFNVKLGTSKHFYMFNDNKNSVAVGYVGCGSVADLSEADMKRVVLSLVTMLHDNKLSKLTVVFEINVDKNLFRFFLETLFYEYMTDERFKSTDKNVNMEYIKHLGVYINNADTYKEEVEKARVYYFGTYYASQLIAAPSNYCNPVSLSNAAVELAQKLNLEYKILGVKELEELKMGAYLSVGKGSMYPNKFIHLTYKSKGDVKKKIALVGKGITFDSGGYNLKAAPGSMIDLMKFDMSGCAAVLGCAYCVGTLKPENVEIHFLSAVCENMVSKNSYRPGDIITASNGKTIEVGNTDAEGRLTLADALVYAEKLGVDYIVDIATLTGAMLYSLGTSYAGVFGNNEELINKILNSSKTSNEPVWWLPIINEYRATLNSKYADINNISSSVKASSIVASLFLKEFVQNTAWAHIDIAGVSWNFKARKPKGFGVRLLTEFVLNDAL
Test: P. falciparum M17LAP inhibitors, primary screen, biochemical, fluorogenic H-Leu-NHMec substrate, 1536-well (AID 1619);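 note: plate controls were full reaction with DMSO carrier for no effect and no enzyme background for full effect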
Conditions: recombinant M17LAP, H-Leu-NHMec fluorogenic kinetic assay; at 30 µM; active compounds read high

inhibition, inactive:
CCN(CC)S(=O)(=O)c1ccc(N)cc1 11.4%, CCCSc1ccc(C(=O)Nc2ccc(Cl)cc2)cn1 -6.5%, Cc1cc(/C=C(\C#N)C(=O)NCc2ccco2)c(C)n1-c1cccnc1 20.4%, COc1ccc(-n2c(C)cc(/C=C(\C#N)C(=O)NCc3ccco3)c2C)cc1 -8.8%, Cc1ccc(-n2c(Cc3cccn3C)nnc2SCC(=O)NCc2ccco2)cc1 20.7%, Cc1ccc(Cn2ccc(C3CC3)n2)cc1 -1.75%, CC(=O)NC1(C(=O)O)CCCC1 9.39%, COC(=O)C1=C(O)C2(C(=O)O)CC(C(=O)OC)=C(O)C(C(=O)O)(C1)C2 -3.67%, Cc1ccc(S(=O)(=O)NCCCCCC(=O)Nc2ccccc2)cc1 3.08%, CCN1C(=O)/C(=C2/C=Cc3ccccc3N2CC)SC1=S -0.63%, CC(C)CC1C(C#N)=C(N)Oc2n[nH]c(-c3cccs3)c21 (configuration not stated) 73.3%, CCCc1[nH]nc2c1C(c1ccsc1)C(C#N)=C(N)O2 (configuration not stated) 2.74%, CCCc1[nH]nc2c1C(c1ccncc1)C(C#N)=C(N)O2 (configuration not stated) 30.1%, CC(C)(C)c1[nH]nc2c1C(c1cccnc1)C(C#N)=C(N)O2 (configuration not stated) 5.24%, N#CC1=C(N)Oc2n[nH]c(-c3ccccc3)c2C1c1ccncc1 (configuration not stated) 62.5%, CCc1[nH]nc2c1C(c1cccnc1)C(C#N)=C(N)O2 (configuration not stated) 11.3%, Cc1[nH]nc2c1C(CC(C)C)C(C#N)=C(N)O2 (configuration not stated) 14.9%, Cc1[nH]nc2c1C(c1ccsc1)C(C#N)=C(N)O2 (configuration not stated) 29.4%, CO/N=C/NC(=O)c1c(OC)ccnc1Oc1ccccc1 6.63%, CSCCC(NC(=O)c1ccc([N+](=O)[O-])cc1Cl)C(=O)OCC(=O)N(C)C (configuration not stated) -3.36%, O=C(Nc1ccccc1C(=O)N1CCOCC1)C1CCCO1 (configuration not stated) -7.06%, CC(C)c1[nH]nc2c1C(c1cccnc1)C(C#N)=C(N)O2 (configuration not stated) 13.5%, COC(=O)Cc1[nH]nc2c1C(c1ccc(O)c(OC)c1)C(C#N)=C(N)O2 (configuration not stated) 17.1%, Cc1ccc(-c2ccc(C3C(C#N)=C(N)Oc4n[nH]c(C)c43)o2)cc1 (configuration not stated) 15.7%, CCCc1[nH]nc2c1C(c1ccc(O)c(OC)c1)C(C#N)=C(N)O2 (configuration not stated) 29.1%, Cc1[nH]nc2c1C(CCc1ccccc1)C(C#N)=C(N)O2 (configuration not stated) 68.1%, Cc1ccc(C2C(C#N)=C(N)Oc3n[nH]c(C)c32)cc1 (configuration not stated) 52.9%, CCCc1[nH]nc2c1C(c1cccnc1)C(C#N)=C(N)O2 (configuration not stated) 9.46%, CCCc1[nH]nc2c1C(Cc1ccccc1)C(C#N)=C(N)O2 (configuration not stated) 28.5%, CC(C)NC(=O)/C=C/C(=O)O -17.6%, CCn1c(NCc2ccco2)nc2ccccc21 3.48%, Cc1cc(C)cc(OCC(=O)OCC(=O)c2ccc3c(c2)NC(=O)CO3)c1 -0.31%, O=C(CNC(=O)c1ccccc1)NCC(=O)OCc1ccccc1Cl -2.59%, O=C(CN(c1ccccc1)S(=O)(=O)c1ccc(F)cc1)NC1CCS(=O)(=O)C1 (configuration not stated) 8.02%, CCOc1ccc(CC(=O)N2CCN=C2SCc2ccc([N+](=O)[O-])cc2)cc1 -3.75%, Cc1cc(C)c2cc(C(=O)N3CCC(Cc4ccccc4)CC3)[nH]c2c1 -4.41%, COC(=O)c1ccc(C(=O)OC)c(NC(=O)CSc2cccc[n+]2[O-])c1 -1.81%, Cc1ccc(-c2csc(/C(C#N)=C(\O)CCl)n2)cc1 6.37%, Cc1ccc(C2C(C#N)=C(N)Oc3nc(-c4ccccc4)[nH]c32)o1 (configuration not stated) 94%, N#CC1=C(N)Oc2cc3ccccc3cc2C1c1cccnc1 (configuration not stated) 0.21%, Cc1ccc(-c2c(C#N)c(N)nc3c2CCCC3)s1 9.55%, CC(=O)c1nn(-c2cccc(Cl)c2)cc1C(=O)c1ccco1 -0.97%, CC(=O)c1cc(Cl)ccc1OC(=O)c1ccco1 -7.24%, CN(C)CCNC(=O)C(c1ccccc1)c1ccccc1 4.43%, COc1cccc(C(=O)NNC(=O)C(=O)N2CCCCC2)c1 5.57%, O=C(Nc1ccc(C(=O)O)cc1)/C(=C\c1ccc2c(c1)OCO2)NC(=O)c1ccc(Br)o1 12%, O=C(Nc1cccc(C(=O)O)c1)/C(=C/c1ccc2c(c1)OCO2)NC(=O)c1cccc(Br)c1 51.7%, COCCn1nnnc1C(c1ccccc1OC)N1CCN(c2ccccc2F)CC1 (configuration not stated) 0.44%, O=C(Cc1ccccc1)N1CCCC(c2nc(-c3ccc(S(=O)(=O)N4CCCC4)cc3)no2)C1 (configuration not stated) 0.8%, O=C(O)CCn1cc(/C=C/C(=O)c2ccc(Cl)cc2)c(-c2ccc(Br)cc2)n1 31.8%, O=C(O)CCn1cc(/C=C/C(=O)c2ccc(Cl)cc2)c(-c2cccc(Br)c2)n1 6.04%, Nc1nonc1C(=O)N/N=C/c1cccc([N+](=O)[O-])c1 39.7%, CN(C)c1ccc(/C=N/NC(N)=S)cc1[N+](=O)[O-] -6.38%, CCCNS(=O)(=O)c1ccc(N2CCCC2=O)c([N+](=O)[O-])c1 -2.44%, CC(C)N(C(=O)C1CC(=O)OC12CCCCC2)C(C)C (configuration not stated) -0.49%, CCC(=O)Nc1c(-c2ccc(OC)cc2)c(=O)c2ccccc2n1C 0.6%, Cc1ccc(NS(=O)(=O)Cc2ccccc2)nc1 -10.1%, O=S(=O)(Cc1ccccc1)Nc1ccc(Br)cn1 8.11%, Cc1nc2c(cc1C(=O)N/N=C/c1ccc(O)c(O)c1)c(=O)n(C)c(=O)n2C 13.8%, Cc1ccccc1N1C(=O)CC2(CCCC2)CC1=O -2.41%, CN(C)c1ccc(/C=N/N=C(N)N)cc1[N+](=O)[O-] 58.3%, Cc1ccc(/C=C2\NC(=S)NC2=O)cc1[N+](=O)[O-] -1.94%
